# A selection: hits, their analogues and other compounds. The true share with any hit is near 2.4%.
# POLI inh – qHTS for Inhibitors of Polymerase Iota; DNA polymerase iota (Homo sapiens), Q9UNA4; Pol iota fluorescent replication assay, 10 min; Potency, µM (titrated, usually from 115 µM), most hits filed as inhibitors; actives 1% (n = 390,000)
#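 Fluorescent replication assay read twice, at 0 min and 10 min after adding 50 nM (final) substrate. Enzyme (10 nM) and compounds were first incubated 15 min at room temperature; enzyme-free buffer wells were negative controls.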
# POLH inh – qHTS for Inhibitors of Polymerase Eta. DNA polymerase eta (Homo sapiens), Q9Y253. recombinant Pol eta, fluorescent DNA replication assay. Potency, µM (top dose mostly 114 µM), actives largely listed as inhibitors. actives 1.2% (n = 390,000). AID 588591, 2011
#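 Pol eta (10 nM) was preincubated with compounds for 15 min at room temperature, after which fluorescent replication substrate (50 nM final) was added to start the reaction. Fluorescence was read kinetically at 0 and 10 min.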
# APE1 inh – qHTS Assay for Inhibitors of the Human Apurinic/apyrimidinic Endonuclease 1 (APE1). recombinant APE1, TAMRA/BHQ-2 abasic DNA cleavage fluorescence. DNA repair nuclease/redox regulator APEX1 (Homo sapiens), P27695. actives 0.35% (n = 350,000). Potency, µM (series often up to 65.8 µM), usual class: inhibitors. AID 2517, 2012; also: nearly all actives have a fitted effect of over 55% in size
#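 Activity was derived from the fluorescence gain between first and third kinetic reads (60 s intervals, ex 525/em 598 nm) after 50 nM THF-abasic TAMRA/BHQ-2 duplex was added to 0.75 nM APE1 preincubated 15 min with compound.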
# POLB inh – qHTS Assay for Inhibitors of DNA Polymerase Beta; P06746; Pol beta primer extension/strand displacement, fluorescence kinetic; Potency, µM (doses to about 114 µM), actives largely listed as inhibitors; actives 1.3% (n = 340,000)
#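 Values derive from four-parameter Hill fits of normalized kinetic data: reads at 0 and 10 min following addition of 50 nM substrate to 10 nM Pol beta preincubated 15 min with compound.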
# Pol kappa inh – qHTS for Inhibitors of Polymerase Kappa; purified Pol kappa, fluorescent DNA synthesis assay, 10 min; Potency, µM (top dose mostly 107 µM), most hits filed as inhibitors; actives 0.53% (n = 400,000); AID 588579, 2011
# Target sequence (Q9UBT6 whole entry, looked up): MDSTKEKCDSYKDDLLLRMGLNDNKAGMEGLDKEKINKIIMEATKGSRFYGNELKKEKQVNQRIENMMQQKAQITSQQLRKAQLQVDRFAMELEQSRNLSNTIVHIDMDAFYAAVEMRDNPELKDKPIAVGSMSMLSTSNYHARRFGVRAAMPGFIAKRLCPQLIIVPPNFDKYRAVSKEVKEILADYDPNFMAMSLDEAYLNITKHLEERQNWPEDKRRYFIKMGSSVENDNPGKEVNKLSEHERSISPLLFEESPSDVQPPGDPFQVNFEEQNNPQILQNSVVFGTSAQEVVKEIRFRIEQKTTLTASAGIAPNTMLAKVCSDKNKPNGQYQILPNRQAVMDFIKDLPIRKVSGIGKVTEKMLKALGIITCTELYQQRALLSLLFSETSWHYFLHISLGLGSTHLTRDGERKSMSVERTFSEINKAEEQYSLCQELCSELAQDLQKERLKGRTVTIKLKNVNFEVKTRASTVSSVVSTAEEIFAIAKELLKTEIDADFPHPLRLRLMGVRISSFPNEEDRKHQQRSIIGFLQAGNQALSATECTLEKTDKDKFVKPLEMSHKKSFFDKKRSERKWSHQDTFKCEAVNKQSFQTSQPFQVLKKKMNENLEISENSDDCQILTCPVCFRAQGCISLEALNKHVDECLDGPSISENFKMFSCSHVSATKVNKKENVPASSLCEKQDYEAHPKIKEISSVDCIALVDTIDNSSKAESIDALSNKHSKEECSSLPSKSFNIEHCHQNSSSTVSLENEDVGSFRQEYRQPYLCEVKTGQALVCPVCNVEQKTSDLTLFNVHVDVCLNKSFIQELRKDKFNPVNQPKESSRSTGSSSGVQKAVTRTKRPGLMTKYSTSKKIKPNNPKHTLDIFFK
#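 Kinetic fluorescence screen: compound preincubated 15 min RT with 10 nM enzyme; 50 nM substrate (final) initiates; reads at 0/10 min.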
# GLS inhibitor – qHTS for Inhibitors of Glutaminase (GLS); Glutaminase kidney isoform, mitochondrial (Homo sapiens), O94925; GLS enzymatic activity, qHTS titration; Potency, µM (top dose mostly 45.5 µM), actives largely listed as inhibitors; actives 0.21% (n = 410,000)
#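 hKGA; 45 mM KH2PO4 pH 8.2 + 0.02% Tween-20; cpd via pin tool; 1 mM Gln soln; GluOx/HRP/Amplex Red; RT 30 min; fluor. t0 & final.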
# A number is an active result; 0 = inactive; ? = inconclusive; - = no result given. Calls follow the shape of the dose curve; as a rule, active = well fitted curve in the direction sought with a large enough effect; inconclusive = small, poorly fitted or top-dose-only effect, or another doubt; inactive = no such curve, though single readings can be large; an effect the other way counts as inactive or inconclusive.
SMILES,POLI inh,POLH inh,APE1 inh,POLB inh,Pol kappa inh,GLS inhibitor
Cc1ccc(NC(=O)CSc2nc(-c3cccs3)nc3cc(=O)[nH]n23)cc1C,89µM,0,0,50µM,0,?
Cn1c(NCCCN2CCOCC2)nc2c1c(=O)n(Cc1ccc(Cl)cc1Cl)c(=O)n2C,0,0,0,0,0,2.5µM
CCOP(=O)(c1ccccc1)C(O)c1ccc(F)cc1 (stereo unspecified),0,0,0,0,0,0
N#C/C(=C\c1c[nH]c2ccccc12)C(=O)c1ccc(O)c(O)c1,7.94µM,1.41µM,?,3.77µM,5.97µM,-
Cc1ccnc(NS(=O)(=O)c2ccc(N3C(=O)Nc4ccccc4N3O)cc2)c1,0,0,0,0,0,0
O=C1c2oc3ccc(Cl)cc3c(=O)c2C(c2cccnc2)N1Cc1ccco1 (stereo unspecified),-,-,0,0,-,-
O=C(O)CCC(=O)N1N=C(c2ccco2)CC1c1ccco1 (stereo unspecified),50µM,?,0,0,?,0
COc1cccc(CNC(=O)c2nnn(CC(=O)Nc3ccc4c(c3)OCO4)c2N)c1,0,0,0,?,0,0
O=c1c(-c2ccccc2)nc2cnc(Oc3ccccc3)nc2n1C1CC1,-,-,0,-,0,-
O=C(CSc1ccc(-c2nc3ccccc3[nH]2)cn1)Nc1ccc(S(=O)(=O)NC2CC2)cc1,?,?,0,18µM,0,0
COc1ccc(Cl)cc1NC(=O)NN1CCN(C)CC1,0,0,13.4µM,?,0,0
COc1cc(N(C)C)ccc1C=c1c2ccccc2n2c1cc(-c1ccccc1)[n+]2C,?,22µM,-,-,?,?
CCOC(=O)COc1ccc(S(=O)(=O)NCC2CCCO2)cc1 (stereo unspecified),0,0,0,0,0,0
O=C(CSc1nnnn1C1CC1)N1CCN(c2ccc(O)cc2)CC1,44.7µM,?,0,-,?,0
COc1ccc(NC2CC(=O)N(c3cc([N+](=O)[O-])ccc3C)C2=O)cc1 (stereo unspecified),0,0,0,0,0,7.08µM
O=C(N/N=C/C(Br)=C\c1ccccc1)c1n[nH]c2c1CCC2,25.1µM,0,0,0,0,0
CCCCCc1nc2c(=O)[nH]c3ccccc3c2o1,0,0,0,0,0,0
O=c1[nH]c(/C=C/c2ccccc2Cl)c([N+](=O)[O-])c(=O)[nH]1,?,28.2µM,0,0,0,0
CCCC(=O)c1ccc(OCc2cn(CC(=O)c3ccc(O)cc3)nn2)cc1,?,0,-,-,0,0
CCOC(=O)c1c(NC(=O)CC2Nc3ccccc3NC2=O)sc(C)c1C (stereo unspecified),0,0,0,0,0,13µM
O=C(NC[C@H]1CCCO1)c1cccc2c1C(=O)c1ccc(-c3ccc(F)cc3OCc3ccccc3)cc1S2(=O)=O,0,0,0,-,0,0
COc1ccc2ccccc2c1C(=O)/C=C\c1ccoc1,?,?,?,45µM,0,0
Cc1ccc2[nH]c3nc(N/N=C/c4cccc(O)c4)nnc3c2c1,?,0,0,5.01µM,0,0
O=C(NCC(c1ccco1)N1CCCCC1)c1cc2c(s1)CCCC2 (stereo unspecified),?,0,0,-,0,0
C[n+]1cccc2ccc3c(c21)OC(N)=C(C#N)C3c1ccccc1 (stereo unspecified),17.8µM,0,0,0,0,0
CCc1ccc(-c2nc3cc(NC(=O)c4cc5ccccc5cc4OC)ccc3o2)cc1,0,?,-,?,0,0

# Bioassay records: PubChem, National Center for Advancing Translational Sciences (NCATS)
